ATXN2 expr inh: inhibitors of ATXN2 expression. HEK-293 ATXN2-luciferase reporter, luminescence, 24 h. AID 1745845. hit rate 0.72% among 360,000. Potency, µM (highest dose often 57 µM), for the others: at the highest dose activity change, negative = inhibition, hits mostly inhibitors; note: potency is the fitted concentration of half-maximal effect; % is set by controls: 0 for no effect and ±100 for the full control effect; nearly all actives have a fitted effect of over 55% in size
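ATXN2-luciferase reporter cells (luciferase flanked by upstream and downstream ATXN2 gene portions) were treated 24 h at 37 °C with compounds at up to 57 uM. SteadyGlo luminescence gave expression; GF-AFC fluorescence gave viability.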
IL1B secr inh: blocks inflammasome-driven IL-1 beta release | THP-1 LPS/ATP IL-1B secretion, AlphaLISA, 16 h; hits give low values | activity change, % at 57.5 µM | hit rate 4.7% among 360,000; in the data active = activity change below about -50%; inconclusive = mostly about -30% to -49%; note: % is set by controls: 0 for no effect and ±100 for the full control effect
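THP-1 cells pretreated 1 hr with compounds (up to 57.5 uM final), then stimulated with LPS (250 ng/mL final) plus ATP (1.25 mM final); secreted IL-1B measured by AlphaLISA after 16 hr, decreased signal indicating inhibition.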
TGFb SMAD3 inh: inhibitors of TGF-b signaling. Potency, µM (highest dose often 46.1 µM), inactives show top-dose activity, negative = inhibition, hits mostly inhibitors. AID 588855. HepG2 CAGA-GFP TGF-b/SMAD3 reporter, GFP fluorescence, 18 h; TGF-beta stimulated, 500 pg/mL final. hit rate 1.2% among 410,000; note: potency is the fitted concentration of half-maximal effect; % is set by controls: 0 for no effect and ±100 for the full control effect; nearly all actives have a fitted effect of over 65% in size
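HEPG2 CAGA-GFP cells (1000/well, DMEM with 1% FBS) were pre-incubated 2 h at 37 degrees C, given compound by pin tool, then stimulated with TGF-beta at 500 pg/mL final for 18 h before per-cell GFP fluorescence imaging.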
S2 tox: reduces viability in counter-screen for ATXN expression inhibitors. S2 cells (HEK-293 line with an ATXN2-luciferase reporter) viability, CellTiter-Fluor protease fluorescence, 24 h. Potency, µM (highest dose often 56.7 µM), most hits filed as cytotoxic. hit rate 0.49% among 400,000. AID 651635; note: potency is the fitted concentration of half-maximal effect; nearly all actives have a fitted effect of over 40% in size
HepG2 viability: HepG2 cytotoxicity, counter-screen for TGF-b inhibitors; HepG2 CAGA-GFP viability, ATP luminescence, 18 h; Potency, µM (series often up to 46.1 µM), inactives show top-dose activity change, negative = cytotoxicity, hits mostly cytotoxic; hit rate 0.76% among 410,000; AID 588856; note: potency is the fitted concentration of half-maximal effect
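CellTiter-Glo luminescence gave cytotoxicity after 18 hours at 37 degrees C. The cells were HepG2 CAGA-GFP in 1% FBS DMEM, stimulated with 500 pg/mL TGF-beta after compound addition. %Activity was normalised to no-cell wells (complete cell-killing) and DMSO (no toxicity), and curves were fitted and classified.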
An asterisk follows results filed as active; i = inactive; ? = inconclusive; · = no result shown; [ ] = another dose, or the depositor's remark. An excerpt weighted towards active compounds, which were near 5.7% of everything screened. Unless noted, calls come from the whole dose curve; as a rule, active = well fitted curve in the direction sought with a large enough effect; inconclusive = small, poorly fitted or top-dose-only effect, or another doubt; inactive = no such curve, though single readings can be large; an effect the other way counts as inactive or inconclusive.

SMILES | ATXN2 expr inh | IL1B secr inh | TGFb SMAD3 inh | S2 tox | HepG2 viability
COc1ccc(-c2csc(NC(=O)C3CCN(c4ncnc5sc(C)c(C)c45)CC3)n2)cc1OC | 7.94µM* | 63.8 | -24.3% | i | -9.0%
CC(=O)Nc1ccc(S(=O)(=O)NCCSCc2c(Cl)cccc2Cl)cc1 | -14.5% | -66.0* | 5.5% | ? | -15.0%
CC(=O)c1ccc(Nc2nc(C(N)Cc3ccc(N)cc3)cs2)cc1 (stereo unspecified) | -1.7% | -12.2 | 2.8% | i | -26.2%
COc1cc(CNC(C)c2ccccc2)cc(Br)c1OCc1ccccc1 (stereo unspecified) | ? | -87.7* | ? | ? | -97.2%
CCOC(=O)c1cc(-c2ccccc2)n(-c2cccc(C(=O)Nc3ccc(OC)cc3)c2)c1C | · | · | 0.0% | · | -17.8%
CCC(NC(=O)C1C2C=CC(C2)C1C(=O)O)c1ccc(C)cc1 (stereo unspecified) | -10.8% | 5.1 | 4.1% | i | -19.7%
Oc1ccc2ccccc2c1CN1CCN(C/C=C/c2ccccc2)CC1 | 23.2% | -76.7* | -34.5% | i | -23.3%
Cc1ccc2c(c1)N(C)/C(=C/c1cccc[n+]1CCO)S2 | 0.0% | ? | -19.8% | i | -21.6%
Cc1nc(SCC(=O)c2ccccc2)c(C#N)c(-c2ccco2)c1C(=O)NCc1ccco1 | -13.9% | -97.8* | ? | i | -8.3%
CS(=O)(=O)c1ccc(Nc2nc(C(N)COCc3ccccc3)cs2)cc1 (stereo unspecified) | 5.6% | -3.0 | -33.9% | i | -2.1%
O=C(NC(=S)NC(c1ccccc1)c1ccncc1)c1ccccc1 (stereo unspecified) | -16.1% | -79.4* | 5.8% | i | -33.2%
NC(=S)N/N=C/c1ccc(-n2nncc2-c2ccc(Cl)cc2)cc1 | -9.3% | -70.2* | ? | i | -33.0%
CCn1c(C)nc2cc(-c3nc4n(n3)Cc3ccccc3-4)ccc21 | 0.398µM* | ? | -11.0% | i | 1.26µM*
CCOc1ccc(CCNC(=O)CCCn2c(=O)c3cccn3c3cccnc32)cc1 | · | · | -9.0% | · | -19.1%
CCN(CC)CCCN(Cc1cc2cc(OC)ccc2[nH]c1=O)C(=O)Nc1ccccc1 | -11.7% | -3.9 | 13.3% | i | 1.5%
CN(C)c1ccc(/C=C/c2ccnc3ccc(Cl)cc23)cc1 | · | · | ? | · | -33.5%
CCOc1cccc(CN2CCCC(N3CCc4ccccc4C3)C2)c1O (stereo unspecified) | 2.6% | -4.3 | 6.6% | i | -29.6%
COc1ccc(-c2ccc3c(c2)c(-c2cccs2)c(-c2cc(OC)cc(OC)c2)n3C)cc1 | -1.8% | 11.4 | -3.1% | i | -13.0%
COc1ccc(/C=C/C(=O)c2ccoc2)cc1 | 12.0% | ? | ? | i | -33.1%
CC[C@@H](C)[C@@H]1CN([C@@H](CN2CCC[C@H]2CN2C(N)=NC[C@H]2CC(C)C)C(C)C)C(=N)N1CCc1ccc(Cl)c(Cl)c1 | 4.6% | -59.7* | -6.0% | i | -43.5%
COc1ccc(-n2nnnc2-c2cnc(N3CCCC3)nc2C(F)(F)F)cc1 | -11.3% | -55.5* | ? | i | -22.4%
CCOc1ccc(-n2c(-c3ccccc3)c[n+]3c2CCC3)cc1 | -29.6%[11.3 µM] | -68.3* | ? | ? | -20.6%
CC(=O)Oc1ccccc1/C=C/c1nc2ccccc2c(=O)o1 | ? | 13.7 | 26.5% | i | -18.8%
COc1ccccc1-c1nc(S(=O)(=O)c2ccccc2)c(N2CCC(C)CC2)o1 | -21.8% | · | ? | ? | -2.4%
O=C(Nc1ccc2c(c1)CCC2)c1cnn2c1NC(=C1CC1)C=C2C(F)F | · | · | -2.6% | · | -3.5%
SMILES | ATXN2 expr inh | IL1B secr inh | TGFb SMAD3 inh | S2 tox | HepG2 viability
O=C(CN1C(=O)NC2(CCCC2)C1=O)Nc1cc(C(F)(F)F)ccc1N1CCCCC1 | -18.4% | -72.0* | 6.8% | i | -15.9%
CSCCC(c1nnnn1-c1c(C)cccc1C)N1CCN(C/C=C/c2ccccc2)CC1 (stereo unspecified) | -27.0% | -59.3* | ? | i | -44.3%
COc1ccccc1OCCn1c(NC(=O)c2ccccc2Cl)nc2ccccc21 | ? | · | 0.0% | ? | -5.8%
COc1cc(/C=C/c2cccc[n+]2C)ccc1OCC(=O)Nc1cccc(Cl)c1 | -2.4% | -71.1* | 30.6% | i | -10.5%
Cc1ccc(NCC(=O)N/N=C\c2ccc([N+](=O)[O-])o2)cc1 | -24.9% | -63.7* | 11.2µM* | i | 12.6µM*
O=C(NC1CCCC1)c1cn(C2CCCN(Cc3ccc4c(c3)OCCO4)C2)nn1 (stereo unspecified) | · | · | · | i | ·
